# Hits are enriched below; roughly 2.1% of the tested compounds scored in any of these assays.
# ClpP mod – qHTS Assay for Activators of ClpP; ATP-dependent Clp protease proteolytic subunit (Bacillus subtilis (strain 168)), P80244; Potency, µM (highest dose often 57.5 µM); hit rate 1.9% among 340,000; purified B. subtilis ClpP, FRET peptide cleavage, 20 min; active = well fitted falling curve with a large enough effect; inconclusive = small, poorly fitted or top-dose-only effect; inactive = no such curve, though single readings can be large or run the other way; note: the source files actives as falling curves though it sought activators and does not explain the sign; nearly all actives have a fitted effect of over 65% in size
# Target sequence (P80244 whole entry, looked up): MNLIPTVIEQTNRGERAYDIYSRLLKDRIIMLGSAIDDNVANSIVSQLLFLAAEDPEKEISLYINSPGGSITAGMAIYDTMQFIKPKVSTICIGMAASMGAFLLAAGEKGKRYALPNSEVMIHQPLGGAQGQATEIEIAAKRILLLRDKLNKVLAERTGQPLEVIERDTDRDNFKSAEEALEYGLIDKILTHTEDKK
#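 ClpP 10 microg/mL final, pH 8 Tris/KCl buffer with BSA, glycerol, Tween-20; compound pinned in; FRET-FV substrate; RT 20 min; Ex320/Em430; ΔFRET vs ADEP 5.8 microM, DMSO, no enzyme.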
# B2AR arrestin – agonists driving beta-arrestin recruitment to human beta2-adrenergic receptor; AID 492947; Potency, µM (doses to about 46.1 µM), actives largely listed as activators; hit rate 0.02% among 330,000; P07550; beta-arrestin recruitment to beta2AR, cell-based reporter; note: nearly all actives have a fitted effect of over 65% in size
# Target sequence (P07550 whole entry, looked up): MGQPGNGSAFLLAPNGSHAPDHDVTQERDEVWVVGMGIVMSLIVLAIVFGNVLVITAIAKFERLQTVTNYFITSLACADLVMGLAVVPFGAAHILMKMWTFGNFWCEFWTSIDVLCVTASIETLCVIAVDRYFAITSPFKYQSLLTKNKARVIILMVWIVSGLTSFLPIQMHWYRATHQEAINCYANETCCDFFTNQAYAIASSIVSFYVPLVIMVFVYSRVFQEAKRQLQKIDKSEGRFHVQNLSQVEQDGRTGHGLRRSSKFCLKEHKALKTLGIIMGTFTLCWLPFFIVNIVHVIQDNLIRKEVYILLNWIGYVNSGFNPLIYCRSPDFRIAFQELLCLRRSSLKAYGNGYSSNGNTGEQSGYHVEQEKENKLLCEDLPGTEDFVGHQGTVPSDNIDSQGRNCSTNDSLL
# uPA surface inh – inhibitors of cell surface uPA generation | cell surface uPA generation assay, qHTS | Potency, µM (highest dose often 38.3 µM), usual class: inhibitors | hit rate 0.31% among 330,000; active = well fitted inhibition curve with a large enough effect; inconclusive = small, poorly fitted or top-dose-only effect; inactive = no such curve, though single readings can be large or run the other way; tested in mouse RAW 264.7 cells; note: nearly all actives have a fitted effect of over 55% in size
# Mito fusion yeast – inhibitors of mitochondrial division or activators of mitochondrial fusion; S. cerevisiae fusion-defective mutant growth rescue, CellTiterGlo 48 h; Potency, µM (series often up to 46.1 µM), usual class: activators; hit rate 0.23% among 320,000; AID 485298; note: nearly all actives have a fitted effect of over 45% in size
#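 Compounds are tested for their ability to restore growth of mitochondrial fusion-defective yeast strains at non-permissive 37C in YPEG medium over 48 hours. Viability is quantified by luciferase luminescence.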
# Giardia killer – kills Giardia lamblia. hit rate 0.15% among 340,000. activity change, % at 7.66 µM, hits read low. Giardia lamblia trophozoite viability; in the data active = activity change below about -80%; inconclusive = between about -30% and that limit;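 note: parasites exposed to compound for two days anaerobically before the ATP read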
#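 Each well holds 100 Giardia trophozoites and compound. After two days (48 hrs) at 37 deg C in anaerobic conditions, ATP is quantified by luminescence.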
# p53 reactivator – mutant p53 re-activation in reporter cells. H1299 p53-A138V BP100-luciferase reporter, luminescence, 24 h. Potency, µM (titrated, usually from 92.2 µM), actives largely listed as activators. hit rate 0.063% among 320,000. AID 504706; note: nearly all actives have a fitted effect of over 45% in size
#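 H1299 (p53-null), stable ts p53-A138V + BP100-Luc; 1000 cells/well, Opti-MEM/10% FBS; cpd 4 pt, 1:5; 24 h, 37 deg C, 5% CO2; detection reagent 10 min RT; luminescence.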
# Hits are given with their value; 0 = inactive; ? = inconclusive; - = not tested or not shown. Unless noted, calls come from the whole dose curve; as a rule, active = well fitted curve in the direction sought with a large enough effect; inconclusive = small, poorly fitted or top-dose-only effect, or another doubt; inactive = no such curve, though single readings can be large; an effect the other way counts as inactive or inconclusive.
SMILES,ClpP mod,B2AR arrestin,uPA surface inh,Mito fusion yeast,Giardia killer,p53 reactivator
Cc1cc(C(=O)N/N=C/c2cc(N=Nc3ccccc3)ccc2O)n[nH]1,0,0,0,0,0,13µM
CC(C)(C)c1ccc(C(=O)NCCc2csc3nc(-c4ccccc4F)nn23)cc1,0,-,-,-,-,-
CCN(C(=O)COC(=O)c1c(C)nn(-c2ccccc2)c1C)C1CCS(=O)(=O)C1 (configuration not stated),-,0,0,0,0,0
CCOC(=O)c1c(C)[nH]c(C)c1C(=O)COC(=O)/C=C/c1ccc(OC)cc1,15.8µM,0,2.51µM,0,0,0
CCN(CC)C(=O)Cn1c(=O)n(-c2ccc(OC)cc2OC)c(=O)c2c(C)c(C(=O)N(CC)CC)sc21,0,-,-,-,-,-
O=C(Nc1cccc2ccccc12)c1ccc([N+](=O)[O-])s1,0,0,11µM,0,-89,0
COCCCNC(=O)c1c(N)n(-c2ccccc2)c2nc3ccccc3nc12,0,0,0,0,0,0
CCc1nnc(SCC(=O)Nc2ccc(Cl)cc2F)c2cc3occc3n12,0,-,-,-,-,-
Cc1ccc(C)c(C(=O)CSc2nc3cc(C(=O)NC4CCCC4)ccc3c(=O)n2CC2CCCO2)c1 (configuration not stated),0,-,-,-,-,-
CCOc1ccccc1CNC(=O)c1cc2oc3ccccc3c2n1C,20µM,0,0,0,0,0
O=C(Nc1nc2ccc(F)cc2s1)c1ccc([N+](=O)[O-])o1,0,-,-,-,-,-
CCOc1ccc(NC(=O)Cn2cc(C(=O)c3ccc(CC)cc3)c(=O)c3cc(C)ccc32)cc1,0,-,-,-,-,-
COc1cc(NC(=O)CCC(=O)Nc2ccc3nc(N4CCOCC4)cc(C)c3c2)cc(OC)c1OC,25.1µM,0,0,0,0,0
CCOc1ccccc1NC(=O)N1CCN(S(=O)(=O)c2ccc3c(ccn3C)c2)CC1,0,-,-,-,-,-
CCN1C=CC(=C2C(=O)c3ccccc3C2=O)C=C1,0,0,-,0,-94.1,0
O=C(COc1ccccc1)NC(NC(=S)Nc1ccccc1C(=O)O)C(Cl)(Cl)Cl (configuration not stated),35µM,0,0,0,0,0
CC(=O)Nc1ccc(NC(=O)COC(=O)c2ccccc2OCc2cccc(Br)c2)cc1,0,-,-,-,-,-
COc1ccc(OC)c(-n2c(N)c(C(=O)NCC3CCCO3)c3nc4ccccc4nc32)c1 (configuration not stated),18µM,0,0,0,0,0
C/C=C(/C)C(=O)O[C@@H]1[C@H](OC(C)=O)c2c(ccc3ccc(=O)oc23)OC1(C)C,0,0,0,0,0,0
CCOc1ccc(C(=O)Nc2cc3c(cc2N2CCCC2)n(C)c(=O)c(=O)n3C)cc1OCC,28.2µM,-,-,-,-,-
O=C(c1ccc(Cl)cc1)N1CCCC(C(=O)N2CCN(c3ccccc3)CC2)C1 (configuration not stated),0,0,0,0,?,0
Cc1ccc(C)c(N2CCN(C(=O)C3CCN(S(=O)(=O)c4cn(C)cn4)CC3)CC2)c1,0,-,-,-,-,-
CN1C(=O)c2ccccc2Sc2ccc(NC(=O)N3CCN(c4ccccc4F)CC3)cc21,0,-,-,-,-,-
Cc1ccnc(NC(=O)Nc2cccc(F)c2)n1,0,0,0,0,0,0
O=C(/C=C/c1ccc2c(c1)OCO2)NCc1ccco1,28µM,0,0,0,0,?
SMILES,ClpP mod,B2AR arrestin,uPA surface inh,Mito fusion yeast,Giardia killer,p53 reactivator
CCN(CC)CCOC(=O)c1ccc(NC(=O)c2cc3cccc(OC)c3oc2=O)cc1,0,-,-,0,-,-
CCCOc1ccc(-c2nnc(-c3cccs3)o2)cc1,10µM,0,0,0,0,-
COc1cccc(NC(=O)c2oc3ccc(S(=O)(=O)N(C)C4CCCCC4)cc3c2C)c1,25µM,-,-,-,-,-
CCOC(=O)c1ccc(N2CCN(c3ccccc3F)CC2)c(NC(=O)Nc2cccc(OC)c2)c1,25µM,0,0,0,0,0
CCN1C2=NCCCN2c2cc(C)c(C)cc21,28µM,0,0,0,0,0
CCC/C=C1/CCCOC(C(=O)NCC2CC2)(C(F)(F)F)C1 (configuration not stated),-,-,-,-,0,-
COC(=O)c1cc2c(C)nn(C)c2s1,-,0,0,5.6µM,0,0
Cc1nc2sccn2c(=O)c1S(=O)(=O)N1CCN(c2ccccc2)CC1,0,0,0,0,?,-
CCCN(CC1CC1)c1nc(N)c2c(N)nc(OC)cc2c1C#N,25µM,0,0,0,?,0
CCOc1ccccc1N1CCN(C(=O)c2cc3ccccc3cc2OC)CC1,0,0,3.5µM,0,0,0
CCN(CC)S(=O)(=O)c1cc(C(=O)OCC(=O)Nc2ccc(-c3nc4ccc(C)cc4s3)cc2)ccc1F,17.8µM,0,0,0,0,?
COc1ccc(-c2noc(Cn3c(=O)c4ccccc4n(CC(=O)Nc4cccc(OC)c4)c3=O)n2)cc1,0,-,-,-,-,-
COc1ccccc1NC(=O)COC(=O)Cc1cccs1,-,0,0,0,0,0
CCOc1cc(C(=O)Nc2cc3c(cc2N2CCCC2)n(C)c(=O)c(=O)n3C)cc(OCC)c1OCC,0,-,-,-,-,-
CN1c2ccccc2C(C)(C)C12C=Nc1c(cc(N3CCOCC3)c3ccccc13)O2 (configuration not stated),28µM,0,0,0,0,0
Cc1ccc(-n2cnc3c(sc4nccc(N(C)C)c43)c2=O)cc1,0,0,0,0,0,0
CC12CCC(C(=O)N3CCc4ccccc43)(CC1=O)C2(C)C (configuration not stated),0,0,0,14µM,0,0
Cc1ccc(NC(=O)CSCC(=O)Nc2nnc(C)s2)cc1,28µM,0,0,0,0,0
CCCCN(C)C(=O)CCC(=O)Nc1ccc2nc(N3CCOCC3)cc(C)c2c1,7.94µM,0,-,0,0,?
Cc1nnnn1/C(=C\c1ccccc1)C(=O)OCC(=O)Nc1cccc(S(=O)(=O)N(C)C)c1,0,0,8.91µM,0,0,0
CC(Nc1cc(N2CCNCC2)ccc1[N+](=O)[O-])c1ccccc1 (configuration not stated),28µM,0,0,0,0,0
Oc1cc(O)cc(/C=C/c2ccc(O)c(O)c2)c1,0,0,7.9µM,?,0,?
CC(=O)c1ccc(N2C(=O)Nc3ccccc3S2(=O)=O)cc1,0,-,-,-,-,-
CC(C)CC(=O)/C(=C\c1ccc(Cl)cc1Cl)n1cncn1,0,0,7.1µM,0,0,0
Cc1ccc(Cl)cc1NC(=O)Cn1nc2c(cc1=O)CC(C)CC2 (configuration not stated),0,-,-,-,-,-
Cc1ccc(S(=O)(=O)c2c(N)n(NC(=O)c3ccco3)c3nc4ccccc4nc23)cc1,8.91µM,0,0,0,0,0

# Screening data as filed in PubChem BioAssay.
